Data taken from PubChem BioAssay AID1159580 (chemical genetic matrix, 2015).
About 2,000 (36%) of roughly 5,500 compounds were called active. Roughly 18% stayed inconclusive and do not appear here. No stated cut-off is given here; in the data, active means normalized growth mostly below about 0.91 (no sharp cut-off); inconclusive means no clear call, values can overlap the other calls; inactive means mostly above about 0.92. The list shows a part of the results.

Test: chemical genetic growth profiling, strain panel (AID 1159580);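 further: tested at 20 µM; growth read once vehicle control cultures reached saturation at 30 °C; 1 = growth at the plate median or of vehicle wells; lower values mean less growth of the strain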
Settings: growth OD
[1] = S. cerevisiae deletion strains, locus YAL013W, strain DEP1, active compounds read low
[2] = S. cerevisiae deletion strains, locus YAL040C, strain CLN3, active compounds read low
[3] = S. cerevisiae deletion strains, locus YCL061C, strain MRC1 (second series), active compounds read low
[4] = S. cerevisiae deletion strains, locus YDR150W, strain NUM1, active compounds read low
[5] = S. cerevisiae deletion strains, locus YDR363W, strain ESC2, active compounds read low
[6] = S. cerevisiae deletion strains, locus YER002W, strain NOP16, active compounds read low
[7] = S. cerevisiae deletion strains, locus YGR078C, strain PAC10, active compounds read low
[8] = S. cerevisiae deletion strains, locus YGR229C, strain SMI1, active compounds read low
[9] = S. cerevisiae deletion strains, locus YMR263W, strain SAP30, active compounds read low
[10] = S. cerevisiae deletion strains, locus YMR307W, strain GAS1, active compounds read low
[11] = S. cerevisiae deletion strains, locus YNL153C, strain GIM3, active compounds read low
[12] = S. cerevisiae deletion strains, locus YNL175C, strain NOP13, active compounds read low
[13] = S. cerevisiae deletion strains, locus YNL197C, strain WHI3, active compounds read low
[14] = S. cerevisiae deletion strains, locus YNL224C, strain SQS1, active compounds read low
[15] = S. cerevisiae deletion strains, locus YNL322C, strain KRE1, active compounds read low
[16] = S. cerevisiae deletion strains, locus YOR083W, strain WHI5 (second series), active compounds read low
[17] = S. cerevisiae deletion strains, locus YPL055C, strain LGE1, active compounds read low
[18] = S. cerevisiae deletion strains, locus YPL241C, strain CIN2, active compounds read low
[19] = S. cerevisiae deletion strains, locus YHR030C, strain SLT2, active compounds read low
[20] = S. cerevisiae deletion strains, locus YHR079C, strain IRE1, active compounds read low
[21] = S. cerevisiae deletion strains, locus YJL095W, strain BCK1, active compounds read low
[22] = S. cerevisiae deletion strains, locus YJR066W, strain TOR1, active compounds read low
[23] = S. cerevisiae deletion strains, locus YLR113W, strain HOG1, active compounds read low
[24] = S. cerevisiae deletion strains, locus YNL183C, strain NPR1, active compounds read low
[25] = S. cerevisiae deletion strains, locus YOR231W, strain MKK1, active compounds read low
[26] = S. cerevisiae deletion strains, locus YPL256C, strain CLN2, active compounds read low
[27] = S. cerevisiae deletion strains, locus YJR075W, strain HOC1, active compounds read low

Measured: normalized growth

CCC(CO)NC(=O)C1C=C2c3cccc4c3c(cn4C)CC2N(C)C1 (stereo not drawn)
inactive: [1] 0.988 | [2] 1.08 | [3] 0.999 | [4] 1 | [5] 0.972 | [6] 0.998 | [7] 1 | [8] 0.999 | [9] 0.994 | [10] 0.962 | S. cerevisiae deletion strains, locus YNL128W, strain TEP1, active compounds read low 1.02 | [11] 1 | [12] 0.987 | [13] 1.02 | [14] 1 | [15] 0.989 | [16] 0.988 | [17] 0.997 | [18] 1

Nc1ccc(S(=O)(=O)O)cc1
inactive: [19] 0.992 | [20] 0.987 | [21] 0.998 | [22] 0.966 | [23] 0.976 | [24] 0.939 | [25] 1.01 | [26] 0.97

CC[C@]1(O)CC2CN(CCc3c([nH]c4ccccc34)[C@@](C(=O)OC)(c3cc4c(cc3OC)N(C=O)[C@H]3[C@@](O)(C(=O)OC)[C@H](OC(C)=O)[C@]5(CC)C=CCN6CC[C@]43[C@@H]65)C2)C1 (stereo partly drawn)
inactive: S. cerevisiae deletion strains, locus YAL021C, strain ccr4, active compounds read low 1 | S. cerevisiae deletion strains, locus YAL026C, strain drs2, active compounds read low 0.984 | S. cerevisiae deletion strains, locus YAL030W, strain snc1, active compounds read low 0.993 | S. cerevisiae deletion strains, locus YBL061C, strain skt5, active compounds read low 1 | S. cerevisiae deletion strains, locus YBR009C, strain hhf1, active compounds read low 0.988 | S. cerevisiae deletion strains, locus YBR023C, strain chs3, active compounds read low 0.999 | S. cerevisiae deletion strains, locus YBR171W, strain sec66, active compounds read low 0.978 | S. cerevisiae deletion strains, locus YBR231C, strain swc5, active compounds read low 1.01 | S. cerevisiae deletion strains, locus YBR279W, strain paf1, active compounds read low 0.989 | S. cerevisiae deletion strains, locus YCL011C, strain gbp2, active compounds read low 1.01 | S. cerevisiae deletion strains, locus YCL016C, strain dcc1, active compounds read low 1.03 | S. cerevisiae deletion strains, locus YCL061C, strain MRC1, active compounds read low 0.971 | S. cerevisiae deletion strains, locus YCL069W, strain vba3, active compounds read low 0.968 | S. cerevisiae deletion strains, locus YCR088W, strain abp1, active compounds read low 0.986 | S. cerevisiae deletion strains, locus YDL005C, strain med2, active compounds read low 0.985 | S. cerevisiae deletion strains, locus YDL040C, strain nat1, active compounds read low 0.988 | S. cerevisiae deletion strains, locus YDR001C, strain nth1, active compounds read low 1 | S. cerevisiae deletion strains, locus YDR069C, strain doa4, active compounds read low 0.984 | S. cerevisiae deletion strains, locus YDR137W, strain rgp1, active compounds read low 0.989 | S. cerevisiae deletion strains, locus YDR159W, strain sac3, active compounds read low 0.994 | S. cerevisiae deletion strains, locus YDR195W, strain ref2 0.978 | S. cerevisiae deletion strains, locus YDR297W, strain sur2, active compounds read low 0.982 | S. cerevisiae deletion strains, locus YDR334W, strain swr1, active compounds read low 0.937 | S. cerevisiae deletion strains, locus YDR335W, strain msn5, active compounds read low 0.977 | S. cerevisiae deletion strains, locus YDR392W, strain spt3, active compounds read low 0.987 | S. cerevisiae deletion strains, locus YEL003W, strain gim4, active compounds read low 0.972 | S. cerevisiae deletion strains, locus YEL037C, strain rad23, active compounds read low 0.981 | S. cerevisiae deletion strains, locus YEL061C, strain CIN8 (second series), active compounds read low 0.968 | S. cerevisiae deletion strains, locus YER015W, strain faa2, active compounds read low 0.997 | S. cerevisiae deletion strains, locus YER016W, strain bim1, active compounds read low 0.989 | S. cerevisiae deletion strains, locus YER111C, strain swi4, active compounds read low 0.989 | S. cerevisiae deletion strains, locus YER155C, strain BEM2 (second series), active compounds read low 0.962 | S. cerevisiae deletion strains, locus YFR010W, strain ubp6, active compounds read low 0.94 | S. cerevisiae deletion strains, locus YGL167C, strain pmr1, active compounds read low 0.972 | S. cerevisiae deletion strains, locus YGL173C, strain kem1, active compounds read low 0.996 | S. cerevisiae deletion strains, locus YGL227W, strain vid30, active compounds read low 0.985 | S. cerevisiae deletion strains, locus YGL240W, strain doc1, active compounds read low 0.966 | S. cerevisiae deletion strains, locus YGL253W, strain hxk2, active compounds read low 1.02 | S. cerevisiae deletion strains, locus YHR013C, strain ard1, active compounds read low 1 | S. cerevisiae deletion strains, locus YHR027C, strain rpn1, active compounds read low 0.992 | [19] 0.972 | [20] 0.97 | S. cerevisiae deletion strains, locus YHR142W, strain chs7, active compounds read low 1.04 | S. cerevisiae deletion strains, locus YJL092W, strain hpr5, active compounds read low 0.973 | S. cerevisiae deletion strains, locus YJL095W, strain BCK1 (second series), active compounds read low 0.988 | [21] 0.958 | S. cerevisiae deletion strains, locus YJL115W, strain asf1, active compounds read low 0.981 | S. cerevisiae deletion strains, locus YJL129C, strain trk1, active compounds read low 1.01 | S. cerevisiae deletion strains, locus YJL154C, strain vps35, active compounds read low 0.972 | S. cerevisiae deletion strains, locus YJL164C, strain tpk1, active compounds read low 0.986 | S. cerevisiae deletion strains, locus YJL166W, strain qcr8, active compounds read low 0.998 | [22] 0.939 | S. cerevisiae deletion strains, locus YKL160W, strain elf1, active compounds read low 1.03 | S. cerevisiae deletion strains, locus YKR026C, strain gcn3, active compounds read low 0.982 | S. cerevisiae deletion strains, locus YKR091W, strain srl3, active compounds read low 0.999 | S. cerevisiae deletion strains, locus YLL001W, strain dnm1, active compounds read low 1.01 | S. cerevisiae deletion strains, locus YLL026W, active compounds read low 0.992 | S. cerevisiae deletion strains, locus YLL041C, strain sdh2, active compounds read low 0.992 | S. cerevisiae deletion strains, locus YLR027C, strain aat2, active compounds read low 0.991 | [23] 0.936 | S. cerevisiae deletion strains, locus YLR221C, strain rsa3, active compounds read low 0.981 | S. cerevisiae deletion strains, locus YLR258W, strain gsy2, active compounds read low 0.994 | S. cerevisiae deletion strains, locus YLR262C, strain YPT6 (second series), active compounds read low 0.954 | S. cerevisiae deletion strains, locus YLR320W, strain mms22, active compounds read low 0.985 | S. cerevisiae deletion strains, locus YLR342W, strain FKS1, active compounds read low 0.984 | S. cerevisiae deletion strains, locus YLR357W, strain rsc2, active compounds read low 0.92 | S. cerevisiae deletion strains, locus YLR370C, strain arc18, active compounds read low 1.01 | S. cerevisiae deletion strains, locus YLR384C, strain iki3, active compounds read low 1.01 | S. cerevisiae deletion strains, locus YML120C, strain ndi1, active compounds read low 0.964 | S. cerevisiae deletion strains, locus YMR058W, strain fet3, active compounds read low 0.982 | S. cerevisiae deletion strains, locus YMR125W, strain sto1, active compounds read low 0.926 | S. cerevisiae deletion strains, locus YMR129W, active compounds read low 0.994 | S. cerevisiae deletion strains, locus YMR205C, strain PFK2, active compounds read low 1.01 | S. cerevisiae deletion strains, locus YMR231W, strain pep5, active compounds read low 0.986 | S. cerevisiae deletion strains, locus YNL071W, strain lat1, active compounds read low 0.973 | [24] 0.933 | S. cerevisiae deletion strains, locus YNL209W, strain ssb2, active compounds read low 1 | S. cerevisiae deletion strains, locus YNL248C, strain rpa49, active compounds read low 0.991 | S. cerevisiae deletion strains, locus YNL322C, strain KRE1 (second series), active compounds read low 0.975 | S. cerevisiae deletion strains, locus YNR049C, strain mso1, active compounds read low 0.975 | S. cerevisiae deletion strains, locus YOR001W, strain rrp6, active compounds read low 0.945 | S. cerevisiae deletion strains, locus YOR070C, strain gyp1, active compounds read low 0.999 | S. cerevisiae deletion strains, locus YOR080W, strain dia2, active compounds read low 0.996 | S. cerevisiae deletion strains, locus YOR083W, strain WHI5, active compounds read low 1.01 | S. cerevisiae deletion strains, locus YOR106W, strain vam3, active compounds read low 0.998 | [25] 0.964 | S. cerevisiae deletion strains, locus YOR265W, strain rbl2, active compounds read low 0.989 | S. cerevisiae deletion strains, locus YOR270C, strain vph1, active compounds read low 1.04 | S. cerevisiae deletion strains, locus YOR290C, strain snf2, active compounds read low 1.02 | S. cerevisiae deletion strains, locus YPL051W, strain arl3, active compounds read low 1.01 | S. cerevisiae deletion strains, locus YPL078C, strain atp4, active compounds read low 1.04 | S. cerevisiae deletion strains, locus YPL106C, strain sse1, active compounds read low 0.953 | S. cerevisiae deletion strains, locus YPL240C, strain hsp82, active compounds read low 0.952 | [26] 1.05

Oc1ccc2c3c1O[C@H]1c4oc5ccccc5c4C[C@@]4(O)C(C2)N(CC2CC2)CCC314 (stereo partly drawn)
inactive: [2] 1.01 | [3] 1 | [5] 0.994 | [6] 0.988 | [27] 0.99 | [10] 0.988 | [12] 1.01 | [13] 1.01 | [14] 1 | [15] 0.993 | [16] 1.01 | [17] 0.975

O=C(O)c1cc(C(F)(F)F)ccc1F
inactive: [1] 0.999 | S. cerevisiae deletion strains, locus YBR229C, strain ROT2, active compounds read low 0.982 | S. cerevisiae deletion strains, locus YDL101C, strain DUN1, active compounds read low 0.961 | S. cerevisiae deletion strains, locus YDL134C, strain PPH21, active compounds read low 0.989 | [4] 1 | S. cerevisiae deletion strains, locus YEL061C, strain CIN8, active compounds read low 0.997 | [7] 0.975 | [8] 1 | [19] 0.964 | S. cerevisiae deletion strains, locus YHR087W, strain rtc3, active compounds read low 0.973 | S. cerevisiae deletion strains, locus YJL187C, strain SWE1, active compounds read low 0.998 | S. cerevisiae deletion strains, locus YJR043C, strain POL32, active compounds read low 0.995 | [27] 1 | S. cerevisiae deletion strains, locus YKL190W, strain CNB1, active compounds read low 1 | S. cerevisiae deletion strains, locus YLR039C, strain RIC1, active compounds read low 0.991 | S. cerevisiae deletion strains, locus YLR058C, strain SHM2 (second series), active compounds read low 0.983 | S. cerevisiae deletion strains, locus YLR085C, strain ARP6, active compounds read low 1.02 | S. cerevisiae deletion strains, locus YLR262C, strain YPT6, active compounds read low 0.979 | S. cerevisiae deletion strains, locus YML094W, strain GIM5, active compounds read low 0.916 | S. cerevisiae deletion strains, locus YMR219W, strain ESC1, active compounds read low 0.999 | [9] 1.01 | [11] 1.02 | S. cerevisiae deletion strains, locus YNL298W, strain CLA4 (second series), active compounds read low 0.996 | [15] 0.99 | S. cerevisiae deletion strains, locus YNR030W, strain Alg12, active compounds read low 0.982 | S. cerevisiae deletion strains, locus YOL006C, strain TOP1, active compounds read low 0.987 | [17] 1.01 | [18] 0.929 | S. cerevisiae deletion strains, locus YPR135W, strain CTF4, active compounds read low 0.905 | S. cerevisiae strains, strain wild type, active compounds read low 0.979
